Our source for the AC50 and outcome values is PubChem BioAssay (EPA / NIEHS).

Where “and” joins values, the source holds several entries; their conditions need not be identical. Equal values may be shown once. Inconclusive results are not listed. A structure can be active in one record and inactive in another. Calls of active or inactive are those of the source. Rule for the calls: active = hit-call score of the fitted dose curve at least 0.9, where 1 is the maximum; inconclusive = response in the unintended direction; inactive = score below 0.9.

The target of test [1] is human Peripheral-type Benzodiazepine Receptor (PBR), TSPO (gene 706) (UniProt P30536). The experiment in a line: NVS_MP_hPBR: NovaScreen (NVS) Membrane Protein Assay for human Peripheral-type Benzodiazepine Receptor (PBR) (AID 2283331).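 Note: hits reduce radioligand binding relative to DMSO baseline.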 The gist of the method:
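Cell-free radioligand displacement, human colonic membranes, 1 h exposure. Filter radiodetection read-out. Single-concentration duplicates (25 uM), then concentration-response for actives; DMSO negative control.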

In test [2] the target is rat Peripheral-type Benzodiazepine Receptor (PBR), Tspo (gene 24230) (UniProt P16257). The experiment in a line: NVS_MP_rPBR: NovaScreen (NVS) Membrane Protein Assay for rat Peripheral-type Benzodiazepine Receptor (PBR) (AID 2283335). The gist of the method: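 Competitive displacement of specific radioligand from rat kidney membrane PBR, read by filtration and scintillation after 1 h. Compounds first tested at 25 uM in duplicate, then in concentration series; signal loss relative to DMSO.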

Test [3] can be described thus: NVS_IC_rCaBTZCHL: NovaScreen (NVS) Ion Channel Assay for Calcium Channel, Type L, Benzothiazepine Site (CaBTZCHL) (AID 2283337). The gist of the method: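 Rat cortical membrane preparation incubated 1.5 h with compound and benzothiazepine-site radioligand; loss of filter-bound counts versus DMSO marks displacement. Initial duplicate testing at 25 uM, actives followed up in concentration series.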

Test [4] addresses rat Thyrotropin Releasing Hormone Receptor (TRH), Trhr (gene 25570) (UniProt Q01717). The experiment in a line: NVS_GPCR_rTRH: NovaScreen (NVS) G Protein-Coupled Receptor Assay for rat Thyrotropin Releasing Hormone Receptor (TRH) (AID 2283329).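 Note: hit means lower bound tracer signal versus DMSO baseline.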 A digest of the protocol:
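Rat forebrain membrane prep, radioligand displacement, filter scintillation readout at 4 h. Single conc 25 uM, duplicate; actives retested as concentration series. DMSO = negative control/baseline.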

Test [5] addresses rat Opioid Receptor, Non-selective Sodium (Na+) Binding, Oprm1 (gene 25601) (UniProt P33535). The experiment in a line: NVS_GPCR_rOpiate_NonSelectiveNa: NovaScreen (NVS) G Protein-Coupled Receptor Assay for rat Opioid Receptor, Non-selective Sodium (Na+) Binding (AID 2283311). A digest of the protocol:
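Filtration radioligand binding on rat forebrain membrane preparations, read 1.5 h after dosing. Single-concentration 25 µM primary screen in duplicate, followed by singleton concentration series to 50 µM max for actives; DMSO baseline.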

In test [6] the target is rat Vasopressin 1 Receptor (V1), Avpr1a (gene 25107) (UniProt P30560). Description: NVS_GPCR_rV1: NovaScreen (NVS) G Protein-Coupled Receptor Assay for rat Vasopressin 1 Receptor (V1) (AID 2283316). A digest of the protocol:
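Concentration-response up to 50 uM for chemicals passing a threshold such as 30% inhibition in an initial duplicate 25 uM screen. Displacement of radioligand from rat liver membranes measured after 1.5 h by filtration and scintillation.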

Test [7] concerns the target rat Opioid Receptor, Non-selective Binding, Oprm1 (gene 25601) (UniProt P33535). The experiment in a line: NVS_GPCR_rOpiate_NonSelective: NovaScreen (NVS) G Protein-Coupled Receptor Assay for rat Opioid Receptor, Non-selective Binding (AID 2283318). A digest of the protocol:
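Filter-based radioligand displacement using rat forebrain membrane preparations, measured 1.5 h post-dosing. Single-concentration duplicate screen at 25 uM, follow-up in concentration series; activity taken as signal loss relative to DMSO.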

For test [8], the target named is Sodium channel protein type 1 subunit alpha (Rattus norvegicus) (UniProt P04774). The experiment in a line: NVS_IC_rNaCh_site2: NovaScreen (NVS) Ion Channel Assay for rat Sodium Channel, Site 2 (NaCh) (AID 2283322).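 Note: hit means loss of radioligand binding signal relative to DMSO so AC50 marks displacement.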 The gist of the method:
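Initial duplicate single-point testing at 25 uM, followed by concentration-response runs for actives. Binding of radioligand to rat forebrain membranes quantified after 1 h via filter-based radiodetection.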

A further test concerns NCBI gene 100848466. Description: NVS_NR_bPR: NovaScreen (NVS) Nuclear Receptor Binding Assay for bovine Progextron Receptor (PR) (AID 2283343).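 Note: actives lower bound radioligand signal below DMSO meaning displacement of the label.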 A digest of the protocol:
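Scintillation counts of bound radioligand were read 18 hours after chemical addition to membranes extracted from bovine uterus. Displacement was scored as loss of signal relative to DMSO controls. Screening began at 25 uM in duplicate.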

Test [9] deals with rat Adrenergic Receptor, Beta (Adrb), Non-selective Binding, Adrb1 (gene 24925) (UniProt P18090). The experiment in a line: NVS_GPCR_rAdrb_NonSelective: NovaScreen (NVS) G Protein-Coupled Receptor Assay for rat Adrenergic Receptor, Beta (Adrb), Non-selective Binding (AID 2283298). A digest of the protocol: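 Rat cortical membranes incubated 1 h with beta-adrenergic radioligand and test chemical; bound ligand measured by filtration and scintillation counting. Screen at 25 uM duplicate, then concentration series with 50 uM maximum; loss of signal versus DMSO.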

Test [10] deals with rat Neonicotinoid receptor (NNR), Chrna7 (gene 25302) (UniProt Q05941). The experiment in a line: NVS_LGIC_rNNR_BungSens: NovaScreen (NVS) Ligand-Gated Ion Channel Assay for rat Neonicotinoid receptor (NNR) (AID 2283315). The gist of the method: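 Rat cortical membrane preparation incubated 2.5 h with tritiated or iodinated radioligand and test chemical. Bound radioactivity was filtered and counted by scintillation, and displacement was analysed against DMSO.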

In test [11] the target is bovine Gamma-Aminobutyric Acid Type A Receptor Agonist (GABAR Agonist), GABRA1 (gene 780973) (UniProt P08219). The experiment in a line: NVS_LGIC_bGABAR_Agonist: NovaScreen (NVS) Ligand-Gated Ion Channel Assay for bovine Gamma-Aminobutyric Acid Type A Receptor Agonist (GABAR Agonist) (AID 2283338). A digest of the protocol: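 Radioligand binding to bovine cerebellar membranes in agonist format, read by filter-based scintillation counting after 1 h. Primary screen in duplicate at 25 uM, with actives followed in concentration series. Gain of signal versus DMSO.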

The test system of test [12] is guinea pig Histamine Receptor (H2), gene 100729734. The experiment in a line: NVS_GPCR_gH2: NovaScreen (NVS) G Protein-Coupled Receptor Assay for guinea pig Histamine Receptor (H2) (AID 2283342). A digest of the protocol: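 Guinea pig striatal membrane preparation with specific radioligand; bound counts measured by filtration and scintillation 1 h post-dosing, DMSO as baseline. Chemicals passing a 25 uM duplicate screen were titrated to a 50 uM maximum.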

rat Peripheral-type Benzodiazepine Receptor (PBR), Tspo (gene 24230), sequence (P16257 whole entry, looked up): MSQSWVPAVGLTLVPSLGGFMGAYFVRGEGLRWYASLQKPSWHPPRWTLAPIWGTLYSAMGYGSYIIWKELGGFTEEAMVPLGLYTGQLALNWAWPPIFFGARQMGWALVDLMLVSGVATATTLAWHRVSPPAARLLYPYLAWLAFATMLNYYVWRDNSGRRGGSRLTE
rat Thyrotropin Releasing Hormone Receptor (TRH), Trhr (gene 25570), sequence (Q01717 whole entry, looked up): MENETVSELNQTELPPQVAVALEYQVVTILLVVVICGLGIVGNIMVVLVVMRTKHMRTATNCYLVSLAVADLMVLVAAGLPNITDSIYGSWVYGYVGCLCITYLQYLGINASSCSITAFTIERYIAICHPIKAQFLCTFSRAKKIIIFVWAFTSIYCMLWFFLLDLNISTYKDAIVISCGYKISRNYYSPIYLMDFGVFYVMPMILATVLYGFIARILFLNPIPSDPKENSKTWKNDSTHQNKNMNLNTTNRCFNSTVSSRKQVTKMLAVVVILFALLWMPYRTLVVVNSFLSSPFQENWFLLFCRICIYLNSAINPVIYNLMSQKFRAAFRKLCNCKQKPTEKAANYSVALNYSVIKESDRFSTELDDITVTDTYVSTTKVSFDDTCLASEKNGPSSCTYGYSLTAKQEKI
human Peripheral-type Benzodiazepine Receptor (PBR), TSPO (gene 706), sequence (P30536 whole entry, looked up): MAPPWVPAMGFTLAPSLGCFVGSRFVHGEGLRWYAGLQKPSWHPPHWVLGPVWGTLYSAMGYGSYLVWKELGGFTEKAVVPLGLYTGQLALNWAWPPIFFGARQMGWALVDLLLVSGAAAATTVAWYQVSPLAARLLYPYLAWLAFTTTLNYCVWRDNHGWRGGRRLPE
rat Vasopressin 1 Receptor (V1), Avpr1a (gene 25107), sequence (P30560 whole entry, looked up): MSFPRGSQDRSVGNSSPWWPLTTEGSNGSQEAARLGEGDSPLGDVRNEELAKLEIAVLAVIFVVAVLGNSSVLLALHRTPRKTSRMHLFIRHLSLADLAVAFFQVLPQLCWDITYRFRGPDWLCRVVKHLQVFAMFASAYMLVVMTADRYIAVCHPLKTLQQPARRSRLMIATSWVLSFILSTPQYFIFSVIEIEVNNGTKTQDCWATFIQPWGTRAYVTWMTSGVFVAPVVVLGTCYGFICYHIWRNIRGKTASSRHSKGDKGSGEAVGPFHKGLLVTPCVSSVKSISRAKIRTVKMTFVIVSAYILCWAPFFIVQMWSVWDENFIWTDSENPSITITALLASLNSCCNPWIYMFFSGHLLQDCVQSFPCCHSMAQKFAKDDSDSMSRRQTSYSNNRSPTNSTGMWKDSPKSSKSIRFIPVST
rat Opioid Receptor, Non-selective Sodium (Na+) Binding, Oprm1 (gene 25601), sequence (P33535 whole entry, looked up): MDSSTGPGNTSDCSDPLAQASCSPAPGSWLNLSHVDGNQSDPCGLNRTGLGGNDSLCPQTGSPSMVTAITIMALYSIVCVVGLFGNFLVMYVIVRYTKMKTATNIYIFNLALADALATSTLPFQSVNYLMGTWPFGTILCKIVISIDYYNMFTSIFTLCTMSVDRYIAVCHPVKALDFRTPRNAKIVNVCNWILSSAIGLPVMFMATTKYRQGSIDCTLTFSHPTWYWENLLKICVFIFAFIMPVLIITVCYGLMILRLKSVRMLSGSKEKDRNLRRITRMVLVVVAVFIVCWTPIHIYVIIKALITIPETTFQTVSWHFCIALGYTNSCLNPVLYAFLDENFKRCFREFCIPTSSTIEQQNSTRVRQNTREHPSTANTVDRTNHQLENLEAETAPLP
rat Opioid Receptor, Non-selective Binding, Oprm1 (gene 25601), sequence (P33535 whole entry, looked up): as above
rat Neonicotinoid receptor (NNR), Chrna7 (gene 25302), sequence (Q05941 whole entry, looked up): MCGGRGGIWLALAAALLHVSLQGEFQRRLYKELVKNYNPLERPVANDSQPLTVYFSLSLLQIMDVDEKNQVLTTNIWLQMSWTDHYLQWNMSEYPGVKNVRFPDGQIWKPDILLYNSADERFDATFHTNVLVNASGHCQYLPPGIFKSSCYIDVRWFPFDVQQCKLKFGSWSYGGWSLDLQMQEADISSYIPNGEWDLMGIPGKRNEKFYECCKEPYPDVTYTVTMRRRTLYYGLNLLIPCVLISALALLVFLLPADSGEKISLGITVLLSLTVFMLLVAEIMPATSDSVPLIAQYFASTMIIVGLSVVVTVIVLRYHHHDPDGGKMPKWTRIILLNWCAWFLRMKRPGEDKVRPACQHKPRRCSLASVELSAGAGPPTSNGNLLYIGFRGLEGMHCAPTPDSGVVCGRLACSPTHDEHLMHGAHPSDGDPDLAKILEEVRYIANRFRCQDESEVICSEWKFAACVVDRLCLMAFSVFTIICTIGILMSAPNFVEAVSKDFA
rat Adrenergic Receptor, Beta (Adrb), Non-selective Binding, Adrb1 (gene 24925), sequence (P18090 whole entry, looked up): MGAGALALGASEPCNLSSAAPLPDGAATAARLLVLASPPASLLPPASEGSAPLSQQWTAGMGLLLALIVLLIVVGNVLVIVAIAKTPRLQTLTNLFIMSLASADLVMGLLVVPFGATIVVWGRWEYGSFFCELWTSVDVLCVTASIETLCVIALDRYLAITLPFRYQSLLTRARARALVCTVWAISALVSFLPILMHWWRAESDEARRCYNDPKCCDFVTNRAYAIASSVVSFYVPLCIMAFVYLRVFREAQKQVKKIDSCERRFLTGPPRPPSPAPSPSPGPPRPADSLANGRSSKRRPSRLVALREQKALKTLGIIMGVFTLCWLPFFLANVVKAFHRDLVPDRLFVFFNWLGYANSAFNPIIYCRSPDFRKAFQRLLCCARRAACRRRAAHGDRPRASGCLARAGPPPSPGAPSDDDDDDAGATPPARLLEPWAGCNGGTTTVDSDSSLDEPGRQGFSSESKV
bovine Gamma-Aminobutyric Acid Type A Receptor Agonist (GABAR Agonist), GABRA1 (gene 780973), sequence (P08219 whole entry, looked up): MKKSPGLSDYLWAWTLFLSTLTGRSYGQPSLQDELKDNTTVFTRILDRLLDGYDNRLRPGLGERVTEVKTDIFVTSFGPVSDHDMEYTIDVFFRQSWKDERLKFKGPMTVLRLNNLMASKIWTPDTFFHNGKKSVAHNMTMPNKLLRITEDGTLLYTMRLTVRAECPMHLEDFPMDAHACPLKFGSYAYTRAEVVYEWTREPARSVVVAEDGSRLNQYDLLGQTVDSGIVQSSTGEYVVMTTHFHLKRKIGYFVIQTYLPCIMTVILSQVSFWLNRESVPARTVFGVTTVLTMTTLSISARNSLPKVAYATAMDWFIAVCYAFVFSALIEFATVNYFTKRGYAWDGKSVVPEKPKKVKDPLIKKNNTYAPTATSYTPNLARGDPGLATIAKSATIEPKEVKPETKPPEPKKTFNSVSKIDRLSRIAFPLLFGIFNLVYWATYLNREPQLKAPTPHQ

What is called AC50 is the concentration at which the activity in the assay is half-maximal. As for `O=C1OC2(c3ccc(O)cc3Oc3cc(O)ccc32)c2ccccc21`, the AC50 in [1] is 25 µM (active) and 9.1 µM (active); in test [2], 15.1 µM (active). The result in test [3] was inactive.
Regarding `CCCCCCOc1ccc(O)cc1`, the AC50 in test [1] is 7.77 µM (active); in [2] it was 6.49 µM (active).
As to `NC(=O)c1c(Cl)cccc1Cl`, the AC50 in test [1] was 3.59 µM (active). Besides, the molecule was classed as inactive in test [2].
Consider `CC12CCC(C1)C(C)(C)C2O` (stereo not drawn), for which the molecule was classed as inactive in test [4].
`COc1cc(OC)c2ccc(=O)oc2c1`: the concentration at half-maximal activity (AC50) in test [1] was 12.1 µM (active); in [2] it was 0.157 µM (active).
On to `CC1(C)[C@H](C=C(Cl)Cl)[C@H]1C(=O)OCc1cccc(Oc2ccccc2)c1`, for which the molecule was classed as inactive in test [2].
For `O=Cc1ccccc1O`, in test [4], the outcome was inactive.
With `C#C[C@]1(O)CC[C@H]2[C@@H]3CCc4cc(O)ccc4[C@H]3CC[C@@]21C`, the call in test [5], in test [8] and in [2] was inactive. The AC50 was 25 µM (active) in test [6]; 20.5 µM (active) in [7]; 2.52 µM (active) and 13.7 µM (active) and 11.4 µM (active) in [1]; 4.59 µM (active) in [2]; 0.051 µM (active) in the test on NCBI gene 100848466.
Regarding `Cc1ccc(C(C)(C)O)cc1`, the outcome in test [3] was inactive.
With `C1CCCNCC1`, the outcome in test [4] was inactive.
In the case of `CN1CCc2cccc3c2[C@H]1Cc1ccc(O)c(O)c1-3`, the half-maximal activity concentration (AC50) in [1] is 1.83 µM (active).
For the molecule `CCCCCC(=O)O[C@]1(C(C)=O)CC[C@H]2[C@@H]3CCC4=CC(=O)CC[C@]4(C)[C@H]3CC[C@@]21C`, the result in [4] was inactive.
On the same count and under the same terms, then `c1coc(CNc2ncnc3nc[nH]c23)c1`, with “inactive”.
As to `CC/C(=C(\c1ccccc1)c1ccc(OCCN(C)C)cc1)c1ccccc1`, the AC50 is 5.74 µM (active) in test [9]; 1.56 µM (active) in [8]; 938 nM (active) and 874 nM (active) in [3]; 4.7 µM (active) and 1.19 µM (active) in test [12]. Also, the molecule was classed as inactive in test [5], in [10], in test [6], in test [7] and in test [11].
Consider `C=CC(=O)OCC(CO)(COC(=O)C=C)COC(=O)C=C`, for which the half-maximal activity concentration (AC50) in test [1] was 11 µM (active).
Consider `CCC(C)(C)C1CCC(OC)CC1` (stereo not drawn), for which, in [4], the molecule was called inactive.
Consider `Cc1cc(O)c(C)c(C)c1O`, for which, in test [10], the call was inactive.
For `O=S(=O)(O)c1cc(S(=O)(=O)O)c2c(N=Nc3ccccc3)c(O)ccc2c1`, the call in test [4] was inactive.
